Among the data in PubChem BioAssay (EPA / NIEHS) are outcome and AC50 values, retold here.

The structures appear in SMILES notation. Results filed as inconclusive are left out. Calls of active or inactive are those of the source. How the source made its calls: active means hit-call score of the fitted dose curve at least 0.9, where 1 is the maximum; inconclusive means response in the unintended direction; inactive means score below 0.9.

This experiment in a line: CCTE_Deisenroth_AIME_384WELL_CTox_Active: Cytotoxicity Assessment (CTOX) in CCTE's 384-well Estrogen Receptor Transactivation Assay with AIME metabolic competence (metabolism positive), Deisenroth Lab (AID 2284037).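 Further: chemicals first conditioned 2 h by alginate-bound induced rat liver S9 before cells; activity means signal loss indicating cell death.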 On the procedure:
CCTE_Deisenroth_AIME_384WELL (AIME metabolism assay) is a cell-based, single-readout assay that uses VM7Luc4E2, a human mammary gland/breast cell line, with measurements taken at 24 hour after chemical dosing in a 384-well plate.CCTE_Deisenroth_AIME_384WELL_CTox_Active is one of four assay components measured or calculated from the CCTE_Deisenroth_AIME_384WELL assay. It is designed to make measurements of a protease substrate, a type of viability indicator, as detected with substrate cleavage to a fluorescent probe in living cells.CCTE_Deisenroth_AIME_384WELL_CTox_Active is a component of the CCTE_Deisenroth_AIME_384WELL assay that measures the effect of retroftting the VM7Luc ERTA assay with the Alginate Immobolization of Metabolic Enzymes (AIME) metabolism method. AIME is optimized to impart phase I hepatic metabolism using phenobarbital/beta-naphthoflavone induced hepatic S9 from male Sprague Dawley rats. Parent chemicals are incubated for 2 hours in the AIME assay prior to transfer to the VM7Luc ERTA assay plate. […] This endpoint evaluates cytotoxicity in metabolism positive mode. Using a type of flourescent probe in VM7Luc cells, loss-of-signal activity can be used to understand loss of viability. This assay endpoint, CCTE_Deisenroth_AIME_384WELL_CTox_Active, was analyzed with bidirectional fitting in the ERTA assay.
The AIME procedure consists of a preparative "pre-stamping" step using a barium chloride/poly-L-lysine (PLL) solution followed by "stamping" the lid in alginate-hepatic S9 (metabolism positive) or alginate-water (metabolism negative) to form microspheres. Once stamping is completed, the AIME lids are placed in duplicate microplates (metabolism positive or negative) containing chemical solutions and incubated for two hours to facilitate metabolic reactions. The conditioned medium, containing parent chemical or metabolites, is then transferred to the cell-based VM7Luc Estrogen Receptor Transactivation Assay (ERTA) for 24 hours. A typical experimental design tests a 10-point concentration series (0.002 - 200 uM) for 8 compounds (96-well format) (Deisenroth 2020) or 32 compounds (384-well format) (Hopperstad 2022) in single technical replicate. AIME assay controls include trans-stilbene (bioactivated control) and ethylparaben (bioinactivated control). ERTA assay plate controls include 17-beta estradiol (positive control) and DMSO (solvent control). Experiments typically comprise a minimum of four experimental replicates (n=4).
On to `OCC(O)CO`, for which the result was inactive.
On the same count and under the same terms, next, `C=CC(=O)NCNC(=O)C=C`: “inactive”; `Nc1ccc(-c2ccc(N)cc2)cc1`: “inactive”.
The same measure, in the same setting: next, `Cc1cc(-c2ccc(N)c(C)c2)ccc1N`: “inactive”; `c1ccc(-c2ccccc2)cc1`: “inactive”; `c1cc2ccc3cccc4ccc(c1)c2c34`: “inactive”.
For orientation: AC50 means the concentration at which the activity in the assay is half-maximal. With `CCC(C)(c1ccc(O)cc1)c1ccc(O)cc1`, the concentration at half-maximal activity (AC50) is 164 µM (active).
In the case of `CCOCCOC(C)=O`, the compound was classed as inactive.
Same read-out and setting: the entry for `C[C@]12CCC(=O)C=C1CC[C@@H]1[C@@H]2CC[C@]2(C)C(=O)CC[C@@H]12` is “inactive”; for `COS(=O)(=O)OC` it is “inactive”; for `CN(C)CCO` it is “inactive”.
Take `O=S(=O)(O)C(F)(F)C(F)(F)C(F)(F)C(F)(F)C(F)(F)C(F)(F)F`: the outcome was inactive.
For the compound `O=C(O)C(F)(F)C(F)(F)C(F)(F)C(F)(F)C(F)(F)C(F)(F)C(F)(F)C(F)(F)F`, the AC50 was 146 µM (active).
`O=C(N[C@H]1CN2CCC1CC2)c1cc2ccoc2cn1`: the compound was called inactive.
Still for that read-out and setting: next, `Clc1ccc(C(Cl)(Cl)Cl)cc1`: “inactive”; `COc1ccc(O)c(C(C)(C)C)c1`: “inactive”; `CCCN(CCC)N=O`: “inactive”.
For `Cc1cccc([N+](=O)[O-])c1`, the result was inactive.
For `CCCCCCCCCc1ccc(O)cc1`, the AC50 was 150 µM (active).
Regarding `CCC(=O)O[C@H]1CC[C@H]2[C@@H]3CCC4=CC(=O)CC[C@]4(C)[C@H]3CC[C@]12C`, the compound was called inactive.
The same measure, in the same setting: next, `Cc1ccccc1CO[C@@H]1C[C@@]2(C(C)C)CC[C@]1(C)O2`: “inactive”.
